About 13,000 (27%) of roughly 48,000 compounds showed an effect of 50% or more. The list shows a part of the results.
Each compound was assayed on Wolbachia pipientis (assay: Anti-Wolbachia Cell-Based Screen). Conditions: 5 µM.
Assay type: functional
Set-up: scale not given: in the data most compounds retested in dose-response had high values

SMILES | Percent Effect
COCCCNC(=O)N1CCCC(c2nncn2C)C1 (stereo unspecified) | -7.003%
Cc1ccc(CN2CCC3(C2)C(=O)N(CC(C)C)c2ccccc23)s1 (stereo unspecified) | 8.577%
CCC1CN(C(=O)c2cncc(C)c2)CCC(=O)N1Cc1ccccc1 (stereo unspecified) | -10.11%
Cc1cc(C)c2cc(CNCC3CCCO3)c3nn(C)c(=O)n3c2c1 (stereo unspecified) | -6.505%
Cn1cc(C2CC(=O)NC23CCN(Cc2nccs2)CC3)cn1 (stereo unspecified) | 86.17%
Cc1ccsc1CNC(=O)CSc1nnc[nH]1 | -7.3%
CN(Cc1ccccc1OC(F)(F)F)C(=O)C1CC1 | 0.731%
CCN(C(=O)Cc1ccc(NCc2nccn2C)cc1)c1ccccc1 | -5.228%
c1cc2c(cc1CN1CCN(Cc3noc(C4CC4)n3)CC1)OCO2 | 111.2%
Cc1nc(SC2CCN(c3sccc3C#N)C2=O)oc1C (stereo unspecified) | 85.81%
CCn1nc(CNC(=O)C2CCCN(CC(N)=O)C2)c2ccccc21 (stereo unspecified) | 4.996%
COc1cc(C)nc(N2CCN(C(=O)COCC(F)(F)F)CC2)n1 | -18.67%
CNc1ncc(CN(C)C(=O)CCc2cc3n(n2)CCCNC3)cn1 | -7.945%
COc1cc2cc(C(=O)O)n(C)c2c(OC)c1OC | -1.189%
O=S(=O)(N1CCOCC1)N1CCOC(CCc2ccccc2)C1 (stereo unspecified) | -18.19%
CCCN1CC(C(=O)Nc2ccccn2)CC1=O (stereo unspecified) | -15.01%
CN(CCc1ccncc1)C(=O)C1CSCN1C(=O)C1CCCC1 (stereo unspecified) | -15.81%
COc1cc2c(cc1CNC(=O)C(C)n1ccnc1C(C)C)OCCO2 (stereo unspecified) | -1.746%
Cn1nc(COc2cccnc2)c2c1CCN(Cc1ccco1)C2.O=C(O)C(F)(F)F.O=C(O)C(F)(F)F | -12.77%
Cc1ccc(C)c2c(O)cc(CN[C@H]3CCCCNC3=O)nc12 | -6.417%
Cc1cc(C(=O)NS(=O)(=O)Cc2ccon2)c(C)o1 | 30.96%
O=C(CCc1ccc(F)c(F)c1)N1CCCCC1Cn1cccn1 (stereo unspecified) | 87.24%
COCCOc1ccnc(-c2noc([C@@H]3CCCN3C(C)C)n2)c1 | -15.24%
CN1CCC(C2CCN(Cc3cccc(-n4cccn4)c3)CC2)C1 (stereo unspecified) | -5.048%
Cc1ccc(C(=O)NCCNC(=O)c2cncnc2C(C)C)cc1F | 15.15%
CS(=O)(=O)NCC1CCCN(C(=O)Nc2ccccc2N2CCCC2)C1 (stereo unspecified) | 96.01%

SMILES | Percent Effect
COC(=O)[C@H]1CN(C(C)=O)CCN1C(C)=O | -4.652%
CC(O)c1cn(CC2CCN(C(=O)CN3CCCC3=O)CC2)nn1 (stereo unspecified) | -6.496%
Cc1cccc(C)c1OC1CN(Cc2cnc(N3CCCC3)nc2)C1 | 1.788%
O=c1c2cnc(N3CCCCC3)nc2ccn1-c1ccccc1 | 8.71%
CC(NS(C)(=O)=O)C(=O)N(C)Cc1cnn(-c2ccc(F)cc2)c1 (stereo unspecified) | -5.663%
CC(C)Cc1nc(CS(C)(=O)=O)n(-c2ccccn2)n1 | -36.43%
O=C(NCC1CCOCC1)[C@@H]1C[C@@H]2CCN(Cc3ccco3)C[C@H]2O1.O=C(O)C(F)(F)F | -3.417%
CC(NCC1CCN(CCO)CC1)c1ccc(F)c(Cl)c1 (stereo unspecified) | 2.095%
CC(NC(=O)c1csnn1)c1ccc(OCC2CC2)c(F)c1 (stereo unspecified) | 3.063%
CC1(C)COCCN1C(=O)Cc1csc(Cc2ccccn2)n1 | -7.387%
CN(C)c1ccc(C(=O)N2CCCc3cc(OC(F)(F)F)ccc32)cn1 | 0.3128%
Cc1cc(CNC(=O)Nc2ccc(C(=O)NC3CC3)cc2)no1 | 1.867%
CCN(C)c1ncnc2c1CCN(C(=O)N1CCCC1)CC2.O=C(O)C(F)(F)F | -2.138%
CC(CNC(=O)c1cc(N2CCNC2=O)ccc1F)c1ccccc1 (stereo unspecified) | -2.028%
Cc1cc(C(=O)NC(C)c2nnn[nH]2)c2ccc(C)c(C)c2n1 (stereo unspecified) | -4.141%
Cc1ncc(-c2ccnc(NC3CC3)n2)c(-c2cccnc2)n1 | 88.62%
CCCc1ncc(C(=O)N2CCOC(c3nc(C)n[nH]3)C2)s1 (stereo unspecified) | 1.166%
Cl.O=C(Nc1cccc(CNCc2csc(Br)c2)c1)C1CC1 | 8.664%
CC(C)(C)Cc1noc2ncc(C(=O)N3CCSCC3)cc12 | -2.131%
CN1CCN(C2CCN(CCOc3ccc(C#N)cc3)CC2)C1=O | 102.1%
CC(C)N1CCN(CCn2cnc3c(F)cccc3c2=O)CC1 | -1.52%
COc1ccccc1OCc1cc(C(=O)N2CCOCC2CO)n[nH]1 (stereo unspecified) | -19.45%
COc1cncc(N2CCN(Cc3cccn3C)CC2)n1 | -11%
Cc1cnn(CCNCc2nccn2Cc2ccccc2)c1 | 6.467%
O=C(NCCc1nnc2n1CCC2)N1CCC2(CCCCC2)C1 | -5.882%
CS(=O)(=O)N1CCC2(CC1)CC(CC(=O)NC1CC1)c1ccccc12 (stereo unspecified) | 17.75%

SMILES | Percent Effect
CN1CCN(C(CNC(=O)c2ccc(Cl)cc2F)c2cccs2)CC1 (stereo unspecified) | -14.94%
CN(C)C1CCN(C(=O)NCc2ccc(Cn3cncn3)cc2)CC1 | -7.697%
CN(C)C(=O)CO[C@H]1CN(Cc2ccoc2)[C@@H]2COC[C@H]12.O=C(O)C(F)(F)F | 107.9%
CN1CCC(N(C)C(=O)c2cnc3c(cnn3C3CCCC3)c2)CC1 | 105.6%
CCc1c(C)nn(CC(=O)NC(C)c2n[nH]c(C)n2)c1C (stereo unspecified) | 2.562%
O=C(Cc1cc2c(cc1Cl)OCCO2)N1CC[C@H](CO)[C@H](O)C1 | 7.536%
Cn1cnc2c1C(COCC1CC1)CN(C(=O)c1cccs1)C2 (stereo unspecified) | -12.17%
Cc1ccc(C(=O)N2CC[C@@H]3CN(C4CCOCC4)CCO[C@@H]3C2)o1.O=C(O)C(F)(F)F | 105.9%
N#Cc1ccc(N2CCN(c3cnccn3)CC2)cc1C(F)(F)F | -11.21%
COC(=O)CNC(=O)C12CCC(=O)N1c1cc(Cl)ccc1S2 (stereo unspecified) | -3.577%
O=C(CO)N1CCN(C(=O)c2coc3ccccc23)CC1 | -5.618%
CCOCC1c2c(ncn2C)CCN1C(=O)c1ccoc1 (stereo unspecified) | 86.79%
Cc1ccc(C)c(OCC(O)CN(C)CC(=O)Nc2cc(C)on2)c1 (stereo unspecified) | 16.51%
N#Cc1cccc(C(=O)NC2CCc3c(ccc(=O)n3CC3CC3)C2)c1 (stereo unspecified) | 110.8%
O=C(NCCNc1ncccn1)N(Cc1ccc(F)cc1F)C1CC1 | -5.455%
O=C(C(c1ccc(F)cc1)N1CCCCC1)N1CCn2cncc2C1 (stereo unspecified) | 7.503%
c1csc(-c2nc(CN3CCOC(Cn4cncn4)C3)co2)c1 (stereo unspecified) | 1.427%
CC(NC(=O)COc1ccccc1C(=O)O)c1ccc(F)cc1 (stereo unspecified) | -21.32%
CNC(=O)CN1CCC(CN(C)Cc2ccccc2N(C)C)CC1 | 105.8%
CNC(=O)[C@@H]1C[C@H]2CN(C(=O)c3ccco3)C[C@H]2N1C.O=C(O)C(F)(F)F | -16.64%
CC(C)(C)CC1CCCN1Cc1nc(-c2ccco2)no1 (stereo unspecified) | 1.615%
Cc1nc(CN2CCc3ncnc(-c4cccnc4)c3CC2)cs1.O=C(O)C(F)(F)F.O=C(O)C(F)(F)F | 101.9%
CC1(C)CNC(=O)c2nc(-c3n[nH]c(=O)[nH]3)[nH]c2C1 | -9.314%
O=C(O)C(F)(F)F.O=C(O)C(F)(F)F.O=C(O)C(F)(F)F.c1cc(CN2CCOCC3(C2)CN(Cc2nccs2)CCO3)ccn1 (stereo unspecified) | -17.66%
COc1cc(NC2CCCN(c3ncccc3C#N)C2)cc(OC)c1 (stereo unspecified) | 118.7%
O=C(c1ccc2c(c1)OCO2)N1CCCC(n2cccn2)C1 (stereo unspecified) | 4.266%

SMILES | Percent Effect
Cc1cccc(CN2CCCC2(C(N)=O)c2cnccn2)n1 (stereo unspecified) | 94%
O=C(CCc1nccs1)N1CCN(c2nccs2)CC1 | 116.1%
CCn1nc(C)c2c1cnn2CC(=O)Nc1ccc(OC)cc1C | 97.13%
Cc1noc(C2CCC3(CCN(C(=O)C4=CCCCC4)CC3)O2)n1 (stereo unspecified) | -12.42%
CN(C)C(=O)Cc1ccc(NC(=O)NC2CC2)cc1 | -3.674%
Cc1cn2c(n1)CCC(NC(=O)Cn1cncn1)C2 (stereo unspecified) | 119.2%
O=C(CCc1ccc2c(c1)OCO2)Nc1cccnc1-n1cncn1 | 6.275%
CC(C)c1nccn1C1CCCN(C(=O)c2ccc(=O)n(C)n2)C1 (stereo unspecified) | 4.106%
CCn1ncc(S(=O)(=O)N[C@@H]2CC[C@@H](n3ccnc3C)[C@@H]2O)c1C | 115.7%
CC(NC(=O)COc1ccc(F)cc1)c1nnc2n1CCCCC2 (stereo unspecified) | -2.87%
CN1CCCc2cc(CNC(=O)c3ccc(-n4cnnc4)cc3)ccc21 | 119.3%
Cc1nc(O)c2nnn(C[C@H]3CCCN3C(=O)CCC3CCCC3)c2n1 | 2.096%
Cc1cccc(OCCC(=O)N(C)CC(C)C#N)c1C (stereo unspecified) | 20.16%
COc1cc(Cl)cc(C(=O)N2CCC3(CCCNC3)C2)c1 (stereo unspecified) | -2.555%
CC(c1cc(O)nc(NC2CCCC2)n1)n1ncc2ccccc2c1=O (stereo unspecified) | 143.5%
CN(Cc1nc2ccccc2c(=O)[nH]1)C[C@@H]1CCCN2CCCC[C@H]12 | -19.12%
CC1CCN(c2ccc(CNC(=O)NCCn3ccnc3)cn2)CC1 | 0.6283%
Cc1cc(C)n(C2CCCN(C(=O)CCCc3ccccn3)C2)n1 (stereo unspecified) | 93.32%
CCC(C)(O)CNc1ccc(S(=O)(=O)C(F)F)cc1 (stereo unspecified) | -17.2%
CCN(CCCNC(=O)c1ccc(C)[nH]c1=O)S(C)(=O)=O | -16.03%
Cc1ccc(NC(=O)CNC(C)CN2CCOCC2)c(F)c1 (stereo unspecified) | 11.35%
CC[C@@H]1N(Cc2nccs2)CCC[C@]12CCC(=O)N2CCOC.O=C(O)C(F)(F)F | 100.4%
CC(C)c1nnc2sc(CC3CCS(=O)(=O)C3)nn12 (stereo unspecified) | 8.57%
